# Results taken from PubChem BioAssay (NCATS).
# Results filed as inconclusive are left out. Active and inactive are the calls of the source. The call rests on the fitted dose curve; in most records, active means well fitted inhibition curve with a large enough effect; inconclusive means small, poorly fitted or top-dose-only effect; inactive means flat fitted curve, though single readings scatter.
# Test system: CRL-7250
# Experiment: Cytotoxic Profiling of Annotated Libraries Using Quantitative High-Throughput Screening (AID 1296008); further: nearly all actives have a fitted effect of over 60% in size
# Details: Five cell lines viability, CellTiter-Glo ATP luminescence, 48-72 h; max response: active compounds read low
# Summary of the method: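 Compounds were pin-transferred onto cells and incubated 48 or 72 hr at 37 degree Celsius, 95% humidity. CellTiter-Glo was added, plates sat 10 min at room temperature, then ATP-coupled luminescence was imaged as the viability read-out.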
# On the % scale 0 is the no-effect control and ±100 the full control effect; potency means the concentration at half of the fitted maximal effect.
Structure (SMILES),Potency,outcome,max response
COc1ccc(CC2C(=O)NC(C)C(=O)N(C)C3Cc4ccc(cc4)Oc4cc(ccc4OC4OC(CO)C(O)C(O)C4O)CC(C(=O)NC(C)C(=O)NC(C)C(=O)N2C)N(C)C3=O)cc1 (configuration not stated),0.0873 µM (active),,
CC1(C)CC[C@]2(C(=O)O[C@@H]3O[C@H](CO[C@@H]4O[C@H](CO)[C@@H](O)[C@H](O)[C@H]4O[C@@H]4O[C@H](CO)[C@@H](O)[C@H](O)[C@H]4O)[C@@H](O)[C@H](O[C@@H]4O[C@H](CO)[C@@H](O)[C@H](O)[C@H]4O)[C@H]3O)CC[C@]3(C)C(=CCC4[C@@]5(C)CC[C@@H](O)[C@@](C)(C(=O)O[C@@H]6O[C@H](CO)[C@@H](O)[C@H](O)[C@H]6O)C5CC[C@]43C)[C@@H]2C1 (some centres not stated),,inactive,
C=C1[C@H](OC(C)=O)[C@H]2[C@@H](OC(C)=O)[C@](C)(OC(C)=O)C[C@]2(OC(C)=O)C(=O)[C@H](C)/C=C/C(C)(C)C(=O)[C@H](OC(=O)C(C)CC)[C@H]1OC(C)=O (some centres not stated),,,-1.41% (inactive)
C/C=C/C=C/[C@@H]1O[C@](O)([C@H](CC)C(=O)NC/C=C/C=C(\C)[C@@H](OC)[C@@H](C)C2OC(/C=C/C=C/C=C(\C)C(=O)c3c(O)cc[nH]c3=O)[C@H](O)[C@@H]2O)[C@H](O)[C@H](O)C1(C)C (some centres not stated),,,2.59% (inactive)
COc1cccc(C(=O)N2CCN(C(=O)COc3cccc(C)c3)CC2)c1OC,,inactive,
c1ccc(N2CCN(CCc3nn[nH]n3)CC2)cc1,,,4.82% (inactive)
CC(=O)N[C@H]1[C@H](O[C@H]2CC[C@@]3(C)C(CC[C@]4(C)C3CC=C3[C@@H]5CC(C)(C)CC[C@]5(C(=O)OC5OCC(O)C(O)C5O)CC[C@]34C)C2(C)C)O[C@H](COC2OC(C)C(O)C(OC3OC(C)C(O)C(O)C3O)C2O)[C@@H](O)[C@@H]1O (some centres not stated),,,-6.06% (inactive)
COC(=O)/C=C/C12COC(C)(C)C1C(O)C(OC(C)=O)C1(C)C2CCC2(C)C(c3ccoc3)OC(=O)C3OC321 (configuration not stated),,,-1.53% (inactive)
O=C(CCCCN1CCOCC1)Nc1ccc(-c2cccnc2)cc1,,,-12% (inactive)
CN1CCN(c2ccc(C(=O)Nc3n[nH]c4ccc(Cc5cc(F)cc(F)c5)cc34)c(NC3CCOCC3)c2)CC1,20.9 µM (active),,
O=C1NC(=O)C(c2cn3c4c(cccc24)CCC3)C1c1c[nH]c2ccccc12 (configuration not stated),5.8 µM (active),,
CC(=O)O[C@@H]1[C@H](O[C@@H]2O[C@@H](CO)[C@H](O)[C@H]2O)[C@@H](O[C@@H]2O[C@@H](C)[C@H](O[C@@H]3OC[C@@H](O)[C@H](O)[C@H]3O)[C@@H](O)[C@H]2O)[C@H](OC(=O)[C@]23CCC(C)(C)C[C@H]2C2=CCC4[C@@]5(C)CC[C@H](O[C@@H]6O[C@H](C(=O)O)[C@@H](O)[C@H](O)[C@H]6O[C@@H]6O[C@H](CO)[C@H](O)[C@H](O)[C@H]6O)[C@@](C)(C=O)C5CC[C@@]4(C)[C@]2(C)CC3)O[C@@H]1C (some centres not stated),,inactive,
